IL-1B inflam inh: inhibitors of inflammasome signaling (IL-1 beta secretion); activity change, % at 57.5 µM; THP-1 LPS/ATP IL-1B secretion, AlphaLISA, 16 h; active compounds read low; hit rate 4.7% among 360,000; in the data active means activity change below about -50%; inconclusive means mostly about -30% to -49%
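Secreted IL-1B measured by AlphaLISA bead assay after 16 h compound exposure of THP-1 cells; compounds (final up to 57.5 uM) added 1 h before LPS (250 ng/mL) and ATP (1.25 mM) stimulation; lower signal means less secretion.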
HT1080 IDH1KD tx: kills HT-1080 cells with IDH1 knockdown; HT-1080 IDH1 knockdown viability, ATP luminescence, 48 h; Potency, µM (top dose mostly 46.1 µM), inactives show at the highest dose activity, negative = toxicity, hits mostly cytotoxic; hit rate 2% among 360,000;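 further: potency means the concentration at half of the fitted maximal effect; 0% = DMSO wells and -100% = cell-free medium wells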
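CellTiter-Glo luminescence after 48 h compound exposure at 37 degrees C of IDH1-knockdown HT-1080 cells in 5% FBS RPMI. %Activity scaled between DMSO wells and cell-free media wells, with curves fitted and assigned curve classes.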
TDP1 cell noCPT: qHTS for Inhibitors of human tyrosyl-DNA phosphodiesterase 1 (TDP1): qHTS in cells in absence of CPT; DT40 Tdp1-/- hTDP1 cells, no CPT, ATP luminescence, 48 h; Potency, µM (top dose mostly 46.2 µM), inactives show at the highest dose activity change, negative = growth inhibition, most hits filed as inhibitors; AID 686978, 2013; hit rate 15% among 420,000; further: potency means the concentration at half of the fitted maximal effect; nearly all actives have a fitted effect of over 55% in size
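Chicken DT40 Tdp1-/- cells complemented with human TDP1, screened without camptothecin (DMSO vehicle only), 400 cells/well. Compounds pin-transferred, cells incubated at 37 °C for at least 48 hr. Growth read as ATP-dependent luminescence (CellTiter-Glo, 30 min at RT).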
HT1080-NT tox: kills 2HG-producing HT-1080-NT fibrosarcoma cells; HT-1080-NT fibrosarcoma viability, CellTiter-Glo ATP luminescence, 48 h; Potency, µM (doses to about 46.1 µM), for inactives: top-dose activity, negative = less viability, usual class: cytotoxic; hit rate 1.6% among 360,000; AID 686970;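 further: NT is the 2HG producing partner of a matched IDH1 knockdown line; potency means the concentration at half of the fitted maximal effect; 0% = DMSO-treated cells and -100% = media-only wells without cells; nearly all actives have a fitted effect of over 55% in size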
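HT-1080-NT; 750 cells/well; 5% FBS RPMI; 48 h compound, 37 degrees C; CellTiter-Glo luminescence; curve fitting and curve-class assignment.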
ALOX12 inh: inhibitors of human 12S-lipoxygenase ALOX12; P18054; purified 12hLO, xylenol orange hydroperoxide absorbance; Potency, µM (highest dose often 108 µM), inactives show at the highest dose activity change, negative = inhibition, most hits filed as inhibitors; hit rate 1.1% among 580,000; AID 1671190; further: potency means the concentration at half of the fitted maximal effect
Target sequence (P18054 whole entry, looked up): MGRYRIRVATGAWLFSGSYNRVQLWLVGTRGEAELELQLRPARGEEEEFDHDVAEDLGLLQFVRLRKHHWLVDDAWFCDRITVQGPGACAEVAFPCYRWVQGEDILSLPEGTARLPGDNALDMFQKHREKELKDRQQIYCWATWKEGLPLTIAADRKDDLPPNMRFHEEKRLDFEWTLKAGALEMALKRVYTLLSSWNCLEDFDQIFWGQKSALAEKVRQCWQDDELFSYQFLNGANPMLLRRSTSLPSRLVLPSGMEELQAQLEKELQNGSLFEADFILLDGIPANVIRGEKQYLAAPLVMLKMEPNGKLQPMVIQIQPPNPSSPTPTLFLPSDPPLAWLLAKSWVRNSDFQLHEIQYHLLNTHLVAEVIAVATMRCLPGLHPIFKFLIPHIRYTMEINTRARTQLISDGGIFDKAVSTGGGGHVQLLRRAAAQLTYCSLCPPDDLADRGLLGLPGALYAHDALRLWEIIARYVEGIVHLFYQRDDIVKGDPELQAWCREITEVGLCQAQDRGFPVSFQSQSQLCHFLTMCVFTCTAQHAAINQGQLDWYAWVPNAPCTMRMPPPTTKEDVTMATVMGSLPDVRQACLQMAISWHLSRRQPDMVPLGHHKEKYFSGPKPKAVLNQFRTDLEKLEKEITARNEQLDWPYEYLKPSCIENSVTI
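Purified human 12hLO at 150 nM in 25 mM Hepes, 0.01% Triton X-100, pH 7.0, preincubated 15 min at room temperature with compound. Reaction started with 40 uM arachidonic acid, 30 min at room temperature. Hydroperoxide measured by Fe-xylenol orange, 573/405 nm absorbance ratio.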
TDP1 cell CPT: DT40-hTDP1 cell growth loss with CPT; hit rate 12% among 420,000; AID 686979; chicken DT40 Tdp1-/-;hTDP1 cells + 20 nM CPT, ATP luminescence, 48 h; Potency, µM (top dose mostly 46.2 µM), inactives show top-dose activity change, negative = growth inhibition, actives largely listed as inhibitors; further: potency means the concentration at half of the fitted maximal effect; nearly all actives have a fitted effect of over 55% in size
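Chicken DT40 Tdp1-/- cells complemented with human TDP1, 400 cells/well, exposed to compounds plus 20 nM camptothecin for at least 48 h at 37 C; viability read as ATP content by CellTiter-Glo luminescence.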
Numbers without * were called inactive; i = inactive; ? = inconclusive; . = no result shown; [ ] = dose if it differs, or a comment. The entries come from a sample that favours hits as a whole. Unless noted, the call rests on the fitted dose curve; in most records, active means well fitted curve in the direction sought with a large enough effect; inconclusive means small, poorly fitted or top-dose-only effect, or another doubt; inactive means no such curve, though single readings can be large; an effect the other way counts as inactive or inconclusive. Unless noted, on the % scale 0 is the no-effect control and ±100 the full control effect.

SMILES	IL-1B inflam inh	HT1080 IDH1KD tx	TDP1 cell noCPT	HT1080-NT tox	ALOX12 inh	TDP1 cell CPT
Nc1nonc1OCCN1CCN(c2ccc([N+](=O)[O-])c3cccnc23)CC1	4.4	-9.3%	?	-12.9%	162.1%	23.1µM*
CC(C)(C)OC(=O)C[C@H]1C/C=C\C[C@H](CC(=O)N[C@@H](CO)Cc2ccccc2)C(=O)N[C@H](C(C)(C)C)COC1=O	-21.9	0.2%	?	1.8%	-90.0%	?
COc1ccc(CNc2nc3ccccc3c3nc(-c4ccccc4)nn23)cc1	.	.	11.6µM*	.	-18.3%	-8.5%
COc1ccc(OC)c(Nc2nc3ccc(C)cc3n3cnnc23)c1	16.0	14.4%	?	8.2%	?	16.4µM*
CCOc1cc(CNC(=O)c2cccc(NC(=O)c3nnc(C)s3)c2)cc(OCC)c1OCC	.	.	.	.	-25.3%	.
Cc1cc(O)c(C(c2ccc(F)cc2)N2CCN(c3ccccc3)CC2)c(=O)n1Cc1ccco1 (stereo unspecified)	.	.	-20.4%	.	-19.9%	-16.6%
COc1ccccc1CN(Cc1nc2ccccc2c(=O)[nH]1)C(=O)Nc1ccccc1	-6.2	5.8%	3.55µM*	-11.0%	1.3%	3.55µM*
COc1ccc(-n2nc(C(=O)NCC(=O)N3CCC(C)CC3)c3ccccc3c2=O)cc1Cl	-5.7	-7.4%	?	-4.9%	-11.6%	?
O=C1C(SCCO)=C(SCCO)C(=O)c2ccccc21	-54.4*	?	0.164µM*	-84.3%	?	0.0517µM*
CCOc1ccc(C(=O)NC23CC4CC(CC(C4)C2)C3)cc1	.	.	.	.	12.1%	.
O=C(Cn1ccc2ccc(F)cc21)Nc1nnc(C2CC2)s1	.	.	.	.	4.6%	.
COc1ccc(-c2cnnc(N/N=C/c3ccc(C)o3)n2)cc1	-18.7	-1.0%	18.4µM*	6.4%	-8.9%	?
Cc1c(C(=O)N2CCCC2)sc(NC(=O)c2cccc(Cl)c2)c1C#N	-0.7	-3.0%	25.9µM*	-26.0%	-25.5%	?
c1ccc2c(c1)ncn2Cc1nnc2sc(-c3ccc4c(c3)OCO4)nn12	34.5	-14.6%	14.6µM*	-8.3%	-17.6%	?
CC(C)Oc1ccc(C(=O)CCN2CCOCC2)cc1	0.8	-10.1%	3.66µM*	-22.3%	?	3.26µM*
CC(=O)c1cccc(NC(=O)C2(C)Cc3c(-c4ccccc4)ccnc3O2)c1 (stereo unspecified)	-9.1	-25.2%	23.1µM*	-0.9%	6.0%	23.1µM*
O=C(CCSc1ccc(F)cc1)NNC(=O)c1ccc([N+](=O)[O-])cc1	66.3	-5.7%	3.6%	0.7%	9.4%	-17.9%
Cc1ccc(CN(C(=O)c2ccc([N+](=O)[O-])cc2)c2ccccn2)cc1	.	.	?	.	-3.4%	?
O=[N+]([O-])c1cccc(-c2noc([C@@H]3Cc4nc[nH]c4CN3CC3CCCCC3)n2)c1	.	.	.	.	-8.6%[176 µM]	.
Cc1ccc(Cc2c(-c3ccc(C)cc3)nc3cc(C)ccn23)cc1	-6.0	-13.2%	20.6µM*	-12.6%	?	20.6µM*
Cc1cccc(NC(=O)NCC2CCN(CCc3ccc(F)cc3)CC2)c1C	.	.	.	.	35.5µM*	.
Cc1cccc(C)c1-n1nnnc1SCn1nnc2ccccc2c1=O	.	.	.	.	5.8%	.
O=C(N/N=C/c1ccc(Cl)c([N+](=O)[O-])c1)c1cc(-c2ccc3c4c(cccc24)CC3)n[nH]1	?	8.2µM*	?	5.17µM*	12.0%	-28.3%

From PubChem
